# Sampled rows, rich in hits. Any-hit rate of the full collection: about 5.7%.
# DAX1 inh-1 – inhibits human nuclear receptor DAX1 | P51843 | inhibition, % at 6.75 µM | 0.99% of 340,000 active | HEK293 Gal4-DAX1 luciferase reporter, luminescence;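 active = inhibition above the mean over all tested compounds plus 3 SD, cut at about 4.2% in these data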;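 note: 0% = DAX1-transfected cells with DMSO and 100% = empty-vector control cells with DMSO; inhibition shows as a rise in luminescence from relieved DAX1 repression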
# ssDAF-12 act – activators of S. stercoralis DAF-12 nuclear receptor. HEK293 ssDAF-12/GRIP1 lit1-tk-luc reporter, luminescence; % of 3 µM dafachronic acid response. activation, % at 6.8 µM. 1% of 370,000 active. AID 652126;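 active = activation above the mean over all tested compounds plus 3 SD, cut at about 0.9% in these data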;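 note: 0% = DMSO-only wells and 100% = 3 µM delta7-dafachronic acid wells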
# DAX1 inh-2 – DAX1 (NR0B1) inhibition, primary screen; HEK293T StAR-luciferase reporter, SF-1/DAX-1 repression relief; inhibition, % at 6.8 µM; 1.1% of 370,000 active; AID 652010;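 active = inhibition above the mean over all tested compounds plus 3 SD, cut at about 3.6% in these data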;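 note: 0% = DAX-1 cells with DMSO and 100% = cells lacking DAX-1 with DMSO; higher inhibition means more luminescence from relief of DAX-1 repression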
# hcDAF-12 act – H. contortus DAF-12 activation, primary screen; HEK293 hcDAF-12 lit1-tk-luc reporter, luminescence; 0% DMSO, 100% Δ7-dafachronic acid; AID 652067; 1.4% of 370,000 active; activation, % at 6.8 µM;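 active = activation above the mean of all tested compounds plus 3 SD, cut at about 5.5% in these data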;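 note: 100% = response to 3 µM Δ7-dafachronic acid high control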
# AHR act – human AHR activation; 2.5% of 320,000 active; P35869; activation, % at 5 µM; AHR-responsive luciferase reporter cells, luminescence; AID 2796; in the data active = activation above about 47%;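 note: 0% = vehicle wells and 100% = reference agonist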
# Target sequence (P35869 whole entry, looked up): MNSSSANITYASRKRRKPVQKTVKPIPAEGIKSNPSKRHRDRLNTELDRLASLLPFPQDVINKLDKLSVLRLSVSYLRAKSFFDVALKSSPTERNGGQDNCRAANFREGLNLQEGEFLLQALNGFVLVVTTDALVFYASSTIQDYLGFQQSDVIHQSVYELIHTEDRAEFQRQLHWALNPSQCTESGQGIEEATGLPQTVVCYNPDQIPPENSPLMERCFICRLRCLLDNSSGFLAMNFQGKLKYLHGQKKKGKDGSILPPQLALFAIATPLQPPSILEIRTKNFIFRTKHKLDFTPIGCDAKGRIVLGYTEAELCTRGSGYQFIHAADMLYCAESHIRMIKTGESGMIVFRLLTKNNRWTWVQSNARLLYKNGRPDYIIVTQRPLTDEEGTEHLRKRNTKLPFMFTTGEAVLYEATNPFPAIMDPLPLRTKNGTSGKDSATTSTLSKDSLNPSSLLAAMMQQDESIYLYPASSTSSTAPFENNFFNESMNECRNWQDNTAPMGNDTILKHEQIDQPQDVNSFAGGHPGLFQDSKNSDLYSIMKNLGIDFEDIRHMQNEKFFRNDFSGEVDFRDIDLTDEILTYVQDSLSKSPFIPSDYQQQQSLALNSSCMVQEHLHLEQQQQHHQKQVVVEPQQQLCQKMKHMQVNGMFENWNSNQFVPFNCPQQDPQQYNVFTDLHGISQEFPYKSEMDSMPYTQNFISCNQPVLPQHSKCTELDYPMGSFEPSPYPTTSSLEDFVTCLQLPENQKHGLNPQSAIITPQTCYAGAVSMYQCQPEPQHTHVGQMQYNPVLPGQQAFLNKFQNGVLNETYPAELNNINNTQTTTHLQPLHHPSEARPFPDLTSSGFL
# hgDAF-12 ag – activates the H. glycines DAF-12 receptor ligand-binding domain; HEK293 GAL4-hgDAF12 UAS-luciferase reporter, agonist luminescence; normalized to butyrate control; activation, % at 6.8 µM; AID 687014; 1.8% of 370,000 active;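 active = activation above a cutoff set at the mean of all screened compounds plus 3 SD, cut at about 10% in these data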;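 note: 0% = DMSO wells and 100% = sodium butyrate wells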
# Numbers without * were called inactive; x = no result given.
SMILES,DAX1 inh-1,ssDAF-12 act,DAX1 inh-2,hcDAF-12 act,AHR act,hgDAF-12 ag
COc1ccc(OC)c(Nc2nc(-c3c(C)nc4ncccn34)cs2)c1,0.4,-1.1,-0.7,0.1,22.2,-3.8
COc1cccc(NC(=O)C(c2ccccc2)N2CCNC(=O)C2)c1 (configuration not stated),-0.9,x,x,x,3.5,x
COc1cccc(-c2nnc(NC(=O)c3cccs3)s2)c1,2.6,-1.1,0.8,-0.8,64.3*,-0.8
COCC1CCN(C(=O)C2CCC(=O)N(C3CCCC3)C2)CC1 (configuration not stated),-0.1,0.1,0.3,4.1,-1.2,4.2
CC(CNC(=O)CCc1nnc(CCC2CCCCC2)o1)c1ccccc1 (configuration not stated),5.6*,-0.6,0.2,-0.2,3.6,3.5
CCOc1ccc(N/C=C/C(=O)c2ccc(OC)cc2)cc1,-1.0,-1.0,0.0,-0.7,4.7,0.9
O=C(O)CCc1c(C(=O)O)[nH]c2ccccc12,-1.2,-1.1,-0.2,0.3,2.5,-1.6
CCc1c(-c2ccccc2)ncn1CCc1ccccc1OC,x,-1.6,-1.4,-4.0,x,0.6
Cc1nc(COc2ccccc2Cl)sc1-c1ccnc(N)n1,0.7,-2.1,0.5,-0.2,-3.0,-0.2
CCOC(=O)[C@]12CCCC=C1N(CCCOC)C(=O)[C@@H]2CC(=O)N1CCSCC1,x,-1.1,0.2,-1.6,x,-1.5
O=C(NCc1cccnc1)c1cc(-c2cccs2)on1,2.1,-1.1,-0.9,1.3,21.2,11.5*
Cc1ccccc1C(=O)N1CCc2cc(-c3nc(NC(=O)Cc4ccc5c(c4)OCO5)sc3C)ccc21,-4.7,x,x,x,1.1,x
Cc1nc2ccc(NC(=O)Cc3cccc(F)c3)cc2s1,0.0,-1.3,1.3,0.4,-2.1,0.3
Clc1ccc(-c2nnc3n2CCCC3)cc1Cl,0.2,-1.2,0.7,-0.6,1.0,0.5
Nc1nc(CSc2ccccn2)nc(Nc2ccccc2)n1,3.5,0.7,3.5,4.7,25.7,10.9*
Cc1coc2cc3oc(=O)c(CCC(=O)N4C[C@H]5C[C@@H](C4)c4cccc(=O)n4C5)c(C)c3cc12,2.2,-1.1,0.0,0.4,-1.0,2.1
CCOC(=O)c1c(C)[nH]c(N=Nc2ccccc2Cl)c1C,0.2,-0.6,1.3,0.5,15.0,8.1
CCc1ccc2c(c1)C1(NN=C(c3ccc(C)cc3)S1)C(=O)N2 (configuration not stated),-1.4,0.0,0.1,0.9,54.6*,5.1
O=C(c1ccc(CS(=O)(=O)c2ccc(Br)cc2)o1)N1CCN(c2ccccn2)CC1,-3.0,-1.1,-0.5,-0.6,17.2,-0.9
O=c1/c(=C/c2ccccn2)sc2nc3ccccc3n12,4.1,1.3*,2.5,5.3,30.8,8.7
CCOc1ccc(CN2CCN(CC3CC3)CC2CCO)cc1 (configuration not stated),2.1,-1.2,0.0,-1.2,3.7,-0.7
O=C(CN1CCN(S(=O)(=O)c2ccc(Cl)cc2)CC1)NC1CCCC1,-0.9,-1.0,3.8*,-0.4,7.0,0.3
Cc1c(N(C(=O)c2ccccn2)C2(C(=O)NC3CCCCC3)CCCCC2)c(=O)n(-c2ccccc2)n1C,-0.6,-1.9,0.0,-0.8,4.3,-0.1
Cn1cc([C@]2(O)C(=O)Nc3ccc(F)cc32)c2ccccc21,x,1.2*,-0.7,1.9,x,2.1
CCn1ncc(/C=N/NC(=O)c2ccc3c(c2)OCO3)c1C,0.5,-0.8,-1.4,-0.2,31.2,11.7*
SMILES,DAX1 inh-1,ssDAF-12 act,DAX1 inh-2,hcDAF-12 act,AHR act,hgDAF-12 ag
CCCOc1ccc(-c2nnc(-c3ccncc3)o2)cc1,3.2,-0.8,1.3,1.4,5.9,10.8*
Cn1c2c(c(=O)n(C)c1=O)C(c1ccccc1Cl)CC(=O)N2 (configuration not stated),0.5,-1.4,0.1,5.8*,1.3,-1.8
COc1ccc(-c2nc3c([nH]2)c(=O)n(C)c(=O)n3C)c(OC)c1,0.5,1.1*,0.3,2.9,21.1,2.6
CCCC1CCC2(CC1)CCC2OC(=O)Nc1cccc(Cl)c1 (configuration not stated),x,-0.9,x,-1.6,x,4.1
Cc1ccc(Cl)cc1N1CCN(S(=O)(=O)c2ccc3c(c2)NC(=O)C(C)C(=O)N3)CC1 (configuration not stated),0.4,-1.5,0.2,0.8,-0.6,-1.3
COc1ccc(-c2[nH]c(-c3ccc(C)cc3)nc2SCC(=O)Nc2nccs2)cc1,-1.3,-0.4,-1.0,-1.8,55.4*,1.2
CCc1nc(SCC(=O)c2ccc(Cl)s2)c2oc3ccccc3c2n1,-0.1,x,x,x,60.0*,x
